# Tb PGK inh – inhibitors of T. brucei phosphoglycerate kinase | P07378 | PGK/GAPDH coupled, Kinase-Glo luminescence, 60 min | Potency, µM (series often up to 57.5 µM), hits mostly inhibitors | actives 0.043% (n = 380,000) | AID 602233; further: nearly all actives have a fitted effect of over 60% in size
#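 Recombinant glycosomal PGK reaction used 1,3-bisphosphoglycerate generated in-well by GAPDH (100nM final) in 100mM TEA pH 7.6, 5mM MgCl2, 0.01% Tween-20. After 60 minutes at room temperature, ATP was read by Kinase-Glo Plus luminescence end-point.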
# PI5P4Ka inh – PI5P4K alpha (human) kinase inhibition | AID 652105 | actives 1.2% (n = 330,000) | P48426 | max response, % | PI5P4Kalpha enzyme, ADP-Glo luminescence, 60 min; stronger effect = lower value; active means max response of -50% or lower; inconclusive means between -30% and -50%; inactive means -30% or higher; further: value at the top dose of about 77 µM
# Target sequence (P48426 whole entry, looked up): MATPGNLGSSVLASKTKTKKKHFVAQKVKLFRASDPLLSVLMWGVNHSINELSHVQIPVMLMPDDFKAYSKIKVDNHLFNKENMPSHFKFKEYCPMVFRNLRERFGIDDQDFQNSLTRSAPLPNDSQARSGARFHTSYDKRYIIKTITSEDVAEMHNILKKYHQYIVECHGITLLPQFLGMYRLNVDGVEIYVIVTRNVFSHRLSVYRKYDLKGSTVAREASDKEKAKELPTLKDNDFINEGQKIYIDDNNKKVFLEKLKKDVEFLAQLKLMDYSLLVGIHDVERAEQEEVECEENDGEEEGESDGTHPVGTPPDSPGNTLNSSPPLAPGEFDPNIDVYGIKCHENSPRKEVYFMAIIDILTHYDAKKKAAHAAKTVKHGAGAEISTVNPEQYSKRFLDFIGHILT
#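 ADP-Glo luminescence end-point read after a 60 min room-temperature kinase reaction of PI5P4Kalpha plus substrate, initiated with ATP at 5 microM final. Buffer: 0.038 M HEPES pH 7.4, EGTA, 0.1% CHAPS, 5% DMSO.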
# Tb PFK inh-1 – inhibitors of T. brucei phosphofructokinase; O15648; T. brucei PFK, ADP-Glo luminescence; Potency, µM (doses to about 57.5 µM), hits mostly inhibitors; actives 0.17% (n = 330,000); AID 485367; further: nearly all actives have a fitted effect of over 60% in size
#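 ADP-Glo luminescence quantified ADP after 45 min at room temperature, with 1.25 nM T. brucei PFK, 0.1 mM ATP and 0.5 mM fructose-6-phosphate in pH 8.0 TEA buffer. qHTS titrations up to 57 µM; curves classified by quality.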
# Pin1 inh – blocks the human prolyl isomerase Pin1; Q13526; Pin1 FP peptide displacement, HiFluor488, 10 min; Potency, µM (series often up to 115 µM), most hits filed as inhibitors; actives 0.009% (n = 390,000); active means well fitted inhibition curve with a large enough effect in the polarisation, with a control signal flat, not every such curve was filed as active; inconclusive means small, poorly fitted or top-dose-only effect, or effect the other way, or a change in a side signal; inactive means no such curve, though single readings can be large or run the other way; the % refers to the polarisation
# Target sequence (Q13526 whole entry, looked up): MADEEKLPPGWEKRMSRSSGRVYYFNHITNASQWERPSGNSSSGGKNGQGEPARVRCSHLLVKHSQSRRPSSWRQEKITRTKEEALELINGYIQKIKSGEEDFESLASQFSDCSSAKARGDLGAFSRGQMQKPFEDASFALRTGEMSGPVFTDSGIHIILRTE
# PI4K2A inh – inhibitors of human PI4K2A; Q9BTU6; purified PI4K2A, ADP-Glo luminescence, 1 h; stronger effect = lower value; activity change, negative = inhibition, % at 76.9 µM; actives 0.13% (n = 420,000); AID 1346378; in the data active means activity change below about -50%; inconclusive means mostly about -30% to -49%
#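 In this quantitative HTS, ADP production by PI4K2A was quantified luminescently after 1 h at ambient temperature; 100 microM adenosine served as plate-quality control.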
# Tb PFK KinaseGlo – inhibits T. brucei PFK measured by ATP depletion. shares compounds with Tb PFK inh-1. Tb PFK enzyme, ATP depletion, Kinase-Glo Plus luminescence. Potency, µM (highest dose often 57.5 µM). actives 47% (n = 1,100). AID 504636; calls by dose curve; further: nearly all actives have a fitted effect of over 60% in size
# Tb PFK inh-2 – validation of T. brucei phosphofructokinase inhibitors | shares compounds with Tb PFK inh-1 | purified T. brucei PFK, ADP-Glo luminescence, 45 min | Potency, µM (top dose mostly 57.5 µM), actives largely listed as inhibitors | actives 41% (n = 1,100) | AID 504637; further: nearly all actives have a fitted effect of over 60% in size
# ADP-Glo interf – counter-screen for PI5P4K inhibitors: ADP-Glo detection interference, no enzyme | shares compounds with PI5P4Ka inh | ADP-Glo detection counter-screen, luciferase luminescence, no enzyme | Potency, µM (titrated, usually from 76.9 µM), usual class: inhibitors | 1,100 tested, under 10 active
# Hits are given with their value; – = inactive; ? = inconclusive; · = not tested or not shown. The sample as a whole holds a higher share of hits than the screen did. Unless noted, the call rests on the fitted dose curve; in most records, active means well fitted curve in the direction sought with a large enough effect; inconclusive means small, poorly fitted or top-dose-only effect, or another doubt; inactive means no such curve, though single readings can be large; an effect the other way counts as inactive or inconclusive.
SMILES,Tb PGK inh,PI5P4Ka inh,Tb PFK inh-1,Pin1 inh,PI4K2A inh,Tb PFK KinaseGlo,Tb PFK inh-2,ADP-Glo interf
NC(Cc1ccc(N(CCCl)CCCl)cc1)C(=O)O (stereo unspecified),·,·,·,·,–,·,·,·
COCCN(C(=O)COC(=O)c1cc2c(s1)CCC2)c1c(N)n(Cc2ccccc2)c(=O)[nH]c1=O,?,-86.7,3.79µM,·,?,1.07µM,1.69µM,–
Oc1cc2c(cc1C(c1ccc(Cl)c(Cl)c1)N1CCCC1)OCO2 (stereo unspecified),–,-74.4,21.3µM,?,–,?,?,–
O=C(NCCCN1CCOCC1)c1sc2cc([N+](=O)[O-])ccc2c1Cl,–,-67.7,10.7µM,–,–,3.38µM,4.26µM,–
CC1=C(C(=O)Nc2ccccc2C(F)(F)F)C(c2ccc(C)s2)NC(=S)N1 (stereo unspecified),–,–,?,–,–,–,–,·
COCCNC(=O)N1[C@H]2CC[C@@H]1C(C(=O)OC)=C(c1ccc(OC)c(OC)c1)C2,–,–,–,–,–,·,·,·
Cc1cc(NS(=O)(=O)c2ccc(NC(=O)COc3ccc(Br)cc3)cc2)nc(C)n1,–,-54.3,?,–,–,8.49µM,23.9µM,–
Cc1ncc([N+](=O)[O-])n1CCOc1nonc1N,–,–,–,–,–,·,·,·
NP(N)(=O)NC(=O)c1ccc(F)cc1,·,·,·,·,–,·,·,·
O=C1OC(c2ccc(O)c(S(=O)(=O)O)c2)(c2ccc(O)c(S(=O)(=O)O)c2)c2c(Br)c(Br)c(Br)c(Br)c21,·,·,·,·,–,·,·,·
Cc1cccc(C2CC(=O)Oc3c2c(=O)oc2ccccc32)c1 (stereo unspecified),·,·,·,–,–,·,·,·
CC(C)NCC(O)c1ccc(C2CCCC2)cc1 (stereo unspecified),–,–,–,–,–,·,·,–
COC(=O)c1[nH]c2ccc(C)cc2c1NC(=O)CN1CCCc2ccccc21,–,–,?,–,–,–,?,·
O=C(Nc1cc(S(=O)(=O)N2CCOCC2)ccc1N1CCCC1)c1ccc(Cl)cc1,–,-50.9,?,–,–,23.9µM,?,–
CN(C)C(=O)Oc1ccc(Br)cc1C(=O)Nc1ccc(F)c(Cl)c1,–,–,–,–,–,·,·,·
CCn1c(O)c(C=NCc2ccccc2)c(=O)[nH]c1=S,–,–,–,–,–,·,·,·
CCCNC(=O)N1[C@H]2CC[C@@H]1C(C(=O)OC)=C(c1ccc(OC)c(OC)c1)C2,–,-84.6,–,–,–,·,·,–
O=C(Cc1cccc(C(F)(F)F)c1)Nc1ccc(S(=O)(=O)N2CCCC2)cc1,–,–,?,–,–,?,?,·
N#Cc1sc(NCc2cccc(Cl)c2)nc1Cl,–,–,?,–,–,19µM,30.1µM,·
O=C(CN1CC(c2ccccc2)CC1=O)Nc1cccc(F)c1 (stereo unspecified),–,–,–,–,–,·,·,·
CCc1nnc(NC(=O)c2cc(-c3ccc(C)o3)nc3ccccc23)s1,–,-54.7,4.78µM,–,–,4.78µM,6.75µM,–
CC(C)CCP(=O)(O)O,·,·,·,·,–,·,·,·
Cc1ccc(NC(=O)N(Cc2ccc3c(c2)OCO3)C2CCN(Cc3ccccc3)CC2)cc1Cl,–,·,·,–,–,·,·,·
Cc1nc2ccc(NC3=NCCCCC3)cc2s1,–,-54.6,10.7µM,–,–,8.49µM,6.75µM,–
CN(C)c1ccc(NC(=S)c2ccc3ccccc3n2)cc1,–,–,?,–,–,9.53µM,9.53µM,·
C[C@]12CC[C@H]3[C@@H](CC[C@@]45O[C@H]4C(O)=C(C#N)C[C@]35C)[C@H]1CC[C@H]2O,·,·,·,·,–,·,·,·
CCCCCn1c(=O)c(C(=O)Nc2ccccc2S(N)(=O)=O)c(O)c2ccccc21,–,-52.9,–,–,–,·,·,–
COc1cc(CC(C)N)c(OC)cc1Br (stereo unspecified),·,·,·,·,–,·,·,·
O=c1c2ccccc2nc(-c2ccccc2)n1-c1ccccc1,–,–,–,–,–,·,·,·
CSc1ncc(/C=C2/C(=O)NC(=O)N(C)C2=O)cn1,–,?,–,–,–,·,·,·

# Assay outcomes (PubChem BioAssay)
